In PubChem BioAssay AID1240 (Sanford-Burnham Center for Chemical Genomics, 2008):
Screen size: about 50,000 compounds; about 800 (1.6%) showed an effect of 50% or more. The entries come from a sample that favours strong results as a whole.

These molecules were tested against Bcl-2-like protein 10 (Homo sapiens) (UniProt Q9HD36) (assay: Phenotype converters, Bcl-B/TR3 peptide binding displacement, primary biochemical FP (AID 1240;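 note: 0% = Bcl-B with tracer peptide and DMSO and 100% = tracer peptide lacking Bcl-B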)). Conditions: GST-Bcl-B / FITC-TR3 peptide fluorescence polarization; stronger effect = higher value; compound at 3.75 mg/L.
Bcl-2-like protein 10 (Homo sapiens), sequence (Q9HD36 whole entry, looked up): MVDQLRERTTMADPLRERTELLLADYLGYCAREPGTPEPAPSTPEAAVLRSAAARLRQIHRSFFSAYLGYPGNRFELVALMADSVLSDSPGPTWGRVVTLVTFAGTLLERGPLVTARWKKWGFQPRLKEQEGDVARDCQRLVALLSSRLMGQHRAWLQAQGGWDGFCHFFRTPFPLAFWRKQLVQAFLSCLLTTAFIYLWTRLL
Molecule `O=C(Nc1ccccc1)C1C2/C=C\CCCCC21` (stereo unspecified) has a displacement of -10.2%. With `O=C(c1cccc([N+](=O)[O-])c1)c1ccc2c(c1)C(=O)N(c1ccccc1C(=O)O)C2=O` the displacement was -2.7%. Molecule `O=c1oc(-c2ccccc2Cl)nc2ccc(-c3ccc4nc(-c5ccccc5Cl)oc(=O)c4c3)cc12` has a displacement of 11.6%. `Cc1cc(N2C(=O)NC(=O)/C(=C\C=C\c3ccco3)C2=O)ccc1Br` showed a displacement of -3.7%. `CC1(C)CC(=O)C2=C(C1)Nc1ccccc1NC2c1ccc(-c2ccccc2[N+](=O)[O-])o1` (stereo unspecified) gave a displacement of -15.9%. Molecule `Cc1c(/C=C/c2nc3ccccc3c(=O)n2C)c2ccccc2n1C` has a displacement of 3%. `Nc1ccc2[nH]nc3c2c1C(=O)c1ccccc1-3` showed a displacement of 104%. Work on `COc1ccc(/C=C2\C(=O)NC(=S)N(c3cccc(Br)c3)C2=O)c(OC)c1` yielded a displacement of -0.7%. `O=C(Cn1c2ccccc2c(=O)c2ccccc21)N/N=C/c1cc([N+](=O)[O-])ccc1N1CCCC1` gave a displacement of 73.6%. `O=[N+]([O-])c1ccccc1S(=O)(=O)NCc1ccc2c(c1)OCO2` was tested, and the displacement was -3.4%. In the case of `Cc1ccc(C)c(NC(=O)C2C3C4CCC(C4)C23)c1` (stereo unspecified), the displacement is reported as -7.2%. `Cc1cc(-n2c(C)cc(C=O)c2C)ccc1I` showed a displacement of -15.5%. For `COc1ccc(S(=O)(=O)N(CC(=O)N[C@@H]2CCCC[C@H]2O)c2ccc(C)cc2)cc1OC`, the displacement was 0.1%. For `Nc1nonc1N=Cc1cc(Br)ccc1O`, the displacement was -12.8%. Molecule `Cc1ccc(N2C(=O)NC(=O)/C(=C\c3ccc(C)s3)C2=O)cc1` has a displacement of 13.4%. `CC(=O)Oc1ccccc1/C=C1\C=C(c2ccc(C)cc2)OC1=O` was tested, and the displacement was -0.2%. For `O=C(/C=C/c1ccccc1)Nc1nc2ccc(Br)cc2s1`, the displacement was 15%. `COC(=O)c1cc(Cl)c(NC(=O)C(c2ccccc2)c2ccccc2)cc1OC` gave a displacement of -16.6%. Work on `O=c1c(Oc2ccccc2Br)c(C(F)(F)F)oc2cc(O)ccc12` yielded a displacement of 3%. In the case of `O=C(Nc1ccc(Cl)c(C(F)(F)F)c1)c1cccs1`, the displacement is reported as -5.7%. `Cc1ccc(C)c(NC(=O)/C=C/c2ccc(C)o2)c1` showed a displacement of 10.2%. `O=C(CC1S\C(=N/N=C/C=C/c2ccccc2)NC1=O)Nc1ccc(C(=O)O)cc1` (stereo unspecified) gave a displacement of 41.6%. `NC1=NC(=O)/C(=C/c2ccc(Cl)cc2)S1` showed a displacement of 57.4%. In the case of `CN1CCN(Cc2c(O)ccc3c(=O)c(-c4ccccc4)coc23)CC1`, the displacement is reported as -1.7%. `O=C1NC(=S)N/C1=C/c1ccc(N2CCOCC2)cc1` showed a displacement of 94.5%. `COC(=O)C1=C(C)N(c2ccc(Br)cc2)/C(=C\c2ccc(OCC(=O)Nc3ccccc3OC)cc2)C1=O` was tested, and the displacement was 20.3%. For `CC(=O)N(C)c1ccc(NC(=O)c2ccccc2[N+](=O)[O-])cc1`, the displacement was -4%. For `COc1ccc(/C=C2/Sc3ccccc3C2=O)cc1[N+](=O)[O-]`, the displacement was -5.3%. `CCc1cccc(C)c1NC1C=CS(=O)(=O)C1` (stereo unspecified) showed a displacement of 52.3%. `C/C=C/COC(=O)C1=C(C)NC(=O)NC1c1cc(Cl)c(O)c(OC)c1` (stereo unspecified) showed a displacement of 8.4%. Work on `Cc1c(Cl)cccc1-c1ccc(/C=N/N=C2\NC(=O)CS2)o1` yielded a displacement of 133%. With `Cc1ccc(OCC(=O)O/N=C(\N)Cc2ccc([N+](=O)[O-])cc2)c(C)c1` the displacement was 5.9%. `Cn1c(-c2cc3ccc(O)c(CN4CCOCC4)c3oc2=O)nc2ccccc21` showed a displacement of 19.1%. `O=c1/c(=C/c2cccc(Br)c2)sc2nc3ccccc3n12` gave a displacement of 14.5%. In the case of `CCC(=O)N1CCN(c2nc3ccc([N+](=O)[O-])cc3s2)CC1`, the displacement is reported as -8.8%. `COc1ccc(Cl)cc1C(=O)Nc1ccc(C)cc1C` gave a displacement of 10.1%. For `O=C1/C(=C\Nc2ccc3c(c2)OCO3)CCc2ccccc21`, the displacement was 48.1%. `O=[N+]([O-])c1ccc(F)c(NS(=O)(=O)c2cc(Cl)ccc2Cl)c1` gave a displacement of -1.9%. For `Fc1ccc(-c2noc(-c3ccc(Cl)cc3)n2)cc1`, the displacement was -6.4%. `CCOC(=O)CC(=O)CSc1nc(C)c2cc(OCC)ccc2n1` showed a displacement of 67.2%. Molecule `N#CC(C#N)=Cc1cn(-c2ccccc2)nc1-c1ccc(-c2ccc([N+](=O)[O-])cc2)o1` has a displacement of -5.9%. For `O=C(COc1ccc(Cl)cc1Cl)Nc1ccc(Br)c(Cl)c1`, the displacement was -5.5%. `O=C1C(=Cc2ccc(I)o2)C(=O)c2ccccc21` gave a displacement of 37.1%. For `O=C1NN(c2ccc(Cl)cc2)C(=O)/C1=C\c1ccc(-c2ccc(Cl)c(C(=O)O)c2)o1`, the displacement was 22.1%. `CN1C(=O)C(=Cc2cn(CC(=O)Nc3ccccc3)c3ccccc23)C(=O)N(C)C1=O` gave a displacement of -6.8%. Molecule `Cc1ccsc1/C=C(/C#N)c1nc(-c2ccc(Br)cc2)cs1` has a displacement of 132%. `CN(C)CCCNC(=O)c1ccc2sc3cc(=O)c(N)cc-3nc2c1` showed a displacement of 44.6%. Work on `Cc1ccc(CNC(=O)c2ccc([N+](=O)[O-])cc2Cl)cc1` yielded a displacement of 0.9%. `COc1cc(C(=O)c2cc(Br)ccc2NC(=O)COc2ccc(C)cc2)cc(OC)c1OC` gave a displacement of 17.2%. `CSc1nc(N)c(C#N)c(-c2ccccc2)c1C#N` gave a displacement of -11%. For `COCCCNC(=O)CN(c1cccc([N+](=O)[O-])c1)S(=O)(=O)c1ccccc1`, the displacement was 11.1%. `N/C(=N/c1nc2ccccc2o1)NC(=O)c1sc2ccccc2c1Cl` was tested, and the displacement was 51.6%. With `COc1ccc(NC(=O)c2ccc(S(=O)(=O)N3CCOCC3)cc2)c2ccccc12` the displacement was -8.9%. For `COc1ccc(-c2csc(/C(C#N)=C\c3ccc(C)s3)n2)cc1`, the displacement was 115%. In the case of `Oc1ccc(/C=N/Nc2nc3ccccc3s2)c(O)c1`, the displacement is reported as 11.1%. For `CC(=O)Nc1ccc(NC2=C(Cl)C(=O)c3ccccc3C2=O)cc1`, the displacement was 7.1%. Work on `COc1ccc(/C=C(\C#N)c2nc3ccccc3[nH]2)cc1OC` yielded a displacement of 11%. `FC(F)(F)c1cccc(NC(=S)NCc2ccc3c(c2)OCO3)c1` gave a displacement of -6.8%. In the case of `COc1ccccc1-c1coc2cc(OC(=O)c3ccc(Cl)cc3Cl)ccc2c1=O`, the displacement is reported as 63.9%. Molecule `COc1cc(C=C2C(=O)NC(=O)NC2=O)ccc1OCCOc1ccc(C)cc1` has a displacement of 32.2%. Work on `CC1=C(C(=O)OC(C)C)C(c2ccc(F)cc2)NC(=O)N1` (stereo unspecified) yielded a displacement of 6.9%. `COc1cc(NC(=O)CCCOc2ccccc2)c(OC)cc1Cl` gave a displacement of 71.9%. Work on `O=c1n(Cc2ccccc2Cl)c2cc(N3CCOCC3)c([N+](=O)[O-])cc2n1Cc1ccccc1Cl` yielded a displacement of -9.7%. With `Cc1cc(NC(=O)CCN2C(=O)/C(=C\c3cccs3)SC2=S)no1` the displacement was 90.4%. `COc1ccccc1NC1=C(Cl)C(=O)N(c2ccc(C)cc2C)C1=O` gave a displacement of 8.3%. `CC(=O)Oc1ccc2c(C)c(C)c(=O)oc2c1` gave a displacement of 6.4%. Work on `C=C(Br)Cn1c(C)nc2ccccc21` yielded a displacement of 14.6%. With `COc1ccc(-c2noc(-c3ccc(C)c([N+](=O)[O-])c3)n2)cc1` the displacement was -0.4%. `CC(=O)Oc1ccc(-c2cccc(C(=O)NC(CO)C(O)c3ccc([N+](=O)[O-])cc3)c2)cc1` (stereo unspecified) showed a displacement of 10.4%. In the case of `O=C(Nc1ccccc1F)c1cncc(Br)c1`, the displacement is reported as 3.9%. For `Cc1ccc(-c2[nH]n3c(=O)c4c(nc3c2C)CCC4)cc1`, the displacement was 60.8%.
